# TexasRed fluor = Total Fluorescence Counterscreen for Inhibitors of the Interaction of Thyroid Hormone Receptor and Steroid Receptor Coregulator 2. Potency, µM (titrated, usually from 106 µM). 0.29% of 280,000 active. TRb/SRC2 Texas Red total fluorescence interference; active = well fitted curve in either direction with a large enough effect; inconclusive = small, poorly fitted or top-dose-only effect
#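 Human TRb ligand-binding domain at 0.6 uM with 20 nM Texas Red SRC2 peptide in Tris buffer containing 1 uM T3 and 5% DMSO, incubated with compound 5 h at ambient temperature. Total fluorescence (555/632 nm) calculated as parallel + 2 × perpendicular.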
# PNC inhibitor = High Content Assay for Compounds that inhibit the Assembly of the Perinucleolar Compartment; PC3M PTB-GFP, PNC prevalence imaging, 16 h; active compounds read low; activity change (PNC), negative = inhibition, % at 10 µM; 3.1% of 140,000 active;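 active = readout at or below -70, meaning at least 70% loss of cells showing the perinucleolar compartment, a nuclear body marking cancer cells; inconclusive = readout between -30 and a set limit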
#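 PC3M cells stably expressing PTB-GFP, 750–1000 cells/well, treated 16 h at 37 °C with compound (23 nl of library stock), in duplicate. After paraformaldehyde fixation and Hoechst stain, imaged at 20x; PNC prevalence scored by image analysis.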
# Tau fibril ThT = qHTS for Inhibitors of Tau Fibril Formation, Thioflavin T Binding; Microtubule-associated protein tau (Homo sapiens), P10636; recombinant tau K18 P301L, heparin-induced fibrillization, ThT fluorescence; AID 1460, 2008; Potency, µM (doses to about 57.4 µM), hits mostly inhibitors; 2.1% of 270,000 active; note: nearly all actives have a fitted effect of over 55% in size
# Target sequence (P10636 561-689 P618L limits assumed): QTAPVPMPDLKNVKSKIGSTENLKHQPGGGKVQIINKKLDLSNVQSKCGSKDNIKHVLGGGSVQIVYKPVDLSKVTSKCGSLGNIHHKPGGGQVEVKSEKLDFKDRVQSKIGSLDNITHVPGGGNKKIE
#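 ThT emission at 510 nm, taken 1 hr after adding 30 uM dye, quantifies aggregates formed when 20 uM heparin acts on human tau K18 P301L for 6 hr at 37 C.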
# Tau fluor counter = Counterscreen qHTS for Inhibitors of Tau Fibril Formation, Fluorescence Polarization; tau K18 P301L Alexa594 fluorescence, heparin fibrillization; Potency, µM (doses to about 57.7 µM); 0.93% of 280,000 active; note: nearly all actives have a fitted effect of over 55% in size
#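 Human tau K18 P301L (15 uM unlabeled, 0.24 uM Alexa 594-labeled) in 100 mM sodium acetate pH 7 with 20 uM heparin, 6 hr at 37 C. ThT 30 uM added, 1 hr ambient; Alexa 594 FP and total fluorescence read at 555/632 nm.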
# TRb SRC2 PPI = qHTS for Inhibitors of the Interaction of Thyroid Hormone Receptor and Steroid Receptor Coregulator 2. TRbeta-SRC2 peptide binding, fluorescence polarization; receptor liganded with 1 µM T3. Potency, µM (highest dose often 106 µM), most hits filed as inhibitors. Thyroid hormone receptor beta (Homo sapiens), P10828. 0.065% of 280,000 active. AID 1469, 2008; note: nearly all actives have a fitted effect of over 50% in size
# Target sequence (P10828 whole entry, looked up): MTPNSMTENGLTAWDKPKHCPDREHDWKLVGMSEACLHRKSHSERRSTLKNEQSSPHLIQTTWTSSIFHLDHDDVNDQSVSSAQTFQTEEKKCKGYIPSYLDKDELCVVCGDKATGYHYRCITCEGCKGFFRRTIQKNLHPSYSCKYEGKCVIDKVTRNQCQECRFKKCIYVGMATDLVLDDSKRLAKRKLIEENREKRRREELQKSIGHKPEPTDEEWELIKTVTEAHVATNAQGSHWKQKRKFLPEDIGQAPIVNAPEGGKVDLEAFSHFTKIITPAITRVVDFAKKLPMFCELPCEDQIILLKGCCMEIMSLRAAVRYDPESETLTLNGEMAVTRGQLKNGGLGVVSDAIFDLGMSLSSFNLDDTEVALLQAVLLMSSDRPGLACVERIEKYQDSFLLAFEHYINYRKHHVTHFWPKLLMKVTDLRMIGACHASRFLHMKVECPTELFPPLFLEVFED
#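 TRb LBD 0.6 uM + Texas Red SRC2 peptide 20 nM, 1 uM T3, Tris buffer w/ 5% DMSO; compound pinned, 5 h RT; FP read ex 555/em 632; normalized to unbound and bound controls.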
# Tau FP inhib = qHTS for Inhibitors of Tau Fibril Formation, Fluorescence Polarization | K18 P301L tau heparin fibrillization, Alexa594 FP, 6 h | 0.39% of 280,000 active | Potency, µM (top dose mostly 57.7 µM), actives largely listed as inhibitors | Microtubule-associated protein tau (Homo sapiens), P10636; note: nearly all actives have a fitted effect of over 55% in size
#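 Heparin (20 uM) drove fibril formation of recombinant tau K18 P301L, 15 uM unlabeled with 0.24 uM Alexa 594 label, for 6 hr at 37 C in 100 mM sodium acetate pH 7. Fluorescence polarization (555/632 nm) read 1 hr after 30 uM ThT.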
# Numbers stand for hits; n = inactive; u = inconclusive; x = no result given; ! = a repeat was not active; [ ] = remark or other dose. Hits are enriched below; roughly 4.6% of the tested compounds scored in any of these assays. Unless noted, calls come from the whole dose curve; as a rule, active = well fitted curve in the direction sought with a large enough effect; inconclusive = small, poorly fitted or top-dose-only effect, or another doubt; inactive = no such curve, though single readings can be large; an effect the other way counts as inactive or inconclusive.
SMILES,TexasRed fluor,PNC inhibitor,Tau fibril ThT,Tau fluor counter,TRb SRC2 PPI,Tau FP inhib
Cc1cc([N+](=O)[O-])nn1CCCC(=O)Nc1ccc(Cl)cc1Cl,n,x,n,n,n,n
O=C1NC(=O)[C@@H]2C3c4ccccc4C=CN3[C@H](C(=O)c3cccs3)[C@H]12 (stereo partly drawn),n,n,28µM,n,n,u
CN(C)S(=O)(=O)c1ccc(C(=O)NCCSc2c(-c3ccc(Cl)cc3)[nH]c3ccccc23)cc1,n,x,n,14µM[quencher],n,n
CCOC(=O)C/C(C)=N\Nc1nc(-c2ccccc2)cs1,n,x,14µM,u,n,u
O=C(O)C1=CC(=C(c2ccc(O)c(C(=O)O)c2)c2ccc(O)c(C(=O)O)c2)C=CC1=O,u,x,32µM,u,u,u
O=c1[nH]ncn1-c1cccc(C(F)(F)F)c1,n,-106.3,n,n,n,n
Cc1cc(-c2csc(N)n2)c(C)n1CCC(C)C,n,u,u,u,n,n
N#C/C(=C/c1ccc(N2CCCCC2)o1)c1cccc(F)c1,n,n,13µM,u,n,u
Cc1ccc(N2C(=O)C3C(C2=O)C2C=CC3C23CC3)c([N+](=O)[O-])c1 (stereo not drawn),n,x,n,n,n,n
COc1ccc(N2CSC3=C(C#N)C(c4cc(OC)ccc4OC)CC(=O)N3C2)c(OC)c1 (stereo not drawn),n,n,13µM,u,n,28µM
CCCCNc1nc2c(c(=O)n(Cc3ccc(Cl)c(Cl)c3)c(=O)n2C)n1C,n,x,u,11µM[quencher],n,u
Cc1cccc(N/C=C/C(=O)c2cccs2)c1C,n,n,u,n,n,n
O=C(Cc1cc(C(=O)O)c2ccccc2n1)Nc1ccccc1,n,x,n,n,n,n
O=[N+]([O-])c1ccc(Nc2ccc3ccccc3c2)nc1,n,n,1.3µM,u,n,n
O=C(NCSc1ccnc(SCNC(=O)c2ccc(F)cc2)n1)c1ccc(F)cc1,n,-97,n,n,n,n
COc1ccc(-c2[nH]c(-c3ccc(F)cc3)nc2SCC(=O)NC2CCCC2)cc1,n,n,n,n,n,n
CCc1ccc(-c2cc(C)no2)cc1S(=O)(=O)Nc1ccc(C)cn1,n,x,n,n,n,n
COC(=O)C1=C(C)N=C2SCCC(=O)N2C1c1cc(Br)ccc1OC (stereo not drawn),n,n,5µM,u,n,n
O=C1C(SCCO)=C(SCCO)C(=O)c2ccccc21,14µM![quencher],x,14µM,2µM[quencher],u,2.5µM
COc1ccc2[nH]c(C)c(CCNC(=S)Nc3cc(C)cc(C)c3)c2c1,n,u,n,u,n,n
CC1CC(C)CN(C(=S)Nc2ccc(SC(F)F)cc2)C1 (stereo not drawn),n,n,n,n,n,n
C/C(=N\N=C(N)N)c1cccc([N+](=O)[O-])c1,n,n,n,n,n,n
Cc1cc2ccccc2n1CCNC(=O)C(C)Oc1ccccc1 (stereo not drawn),u,-108,u,n,50µM,u
CN(C)c1ccc(/C=N/N2C(=S)SC(C)(C)C2N(O)C(=O)Nc2ccc([N+](=O)[O-])cc2)cc1 (stereo not drawn),n,n,18µM,11µM[quencher],n,n
CNC(=S)N1N=C(c2ccc(Br)cc2)CC1c1ccc(OC)cc1 (stereo not drawn),n,-121,n,n,n,n
SMILES,TexasRed fluor,PNC inhibitor,Tau fibril ThT,Tau fluor counter,TRb SRC2 PPI,Tau FP inhib
O=C1OCC2=C1C(c1ccc(Cl)cc1)CC(=O)N2c1ccc(F)cc1 (stereo not drawn),n,x,n,n,n,n
Cc1[nH]c(N=Nc2ccccc2)nc1N=Nc1ccccc1,n,x,3.5µM,u,n,n
CCn1c(SCC(=O)N/N=C/c2ccc(OC)c(OC)c2)nc2ccccc21,n,n,n,n,n,n
Cc1ccc(C)c(CN2CCCN(Cc3ccccc3C)S2(=O)=O)c1,n,x,n,n,n,n
CC(=O)C1=C(C)NC(SCC(=O)c2ccc(C)cc2)=C(C#N)C1c1ccco1 (stereo not drawn),n,n,16µM,14µM[quencher],n,u
COc1ccc2c(c1)Cc1sc(NC(=O)c3cccnc3)nc1-2,n,x,7.94µM,u,n,u
O=C(CSc1cccc[n+]1[O-])Nc1cc(S(=O)(=O)N2CCOCC2)ccc1Cl,n,-88.3,n,n,n,n
COC(=O)C[C@H](NC(=O)[C@H](C)NC(=O)[C@@H](NC(=O)OCc1ccccc1)C(C)C)C(=O)CF,n,x,n,n,n,n
CCCOc1ccc(NC(=O)CC2C(=O)N(CC)C(=S)N2CCNC(C)=O)cc1 (stereo not drawn),n,-113,n,n,n,n
O=C(NNc1ccccc1[N+](=O)[O-])Nc1ccc(Cl)c(Cl)c1,n,n,16µM,16µM[quencher],n,u
O=C(NCc1ccco1)c1sc(=S)n2c1[nH]c(=O)c1ccccc12,n,n,n,n,n,n
Cc1ccc(C)c(Oc2cc(NC(=O)CCCn3nc(C)c([N+](=O)[O-])c3C)cc([N+](=O)[O-])c2)c1,n,n,n,n,n,n
COC(=O)c1ccccc1NC(=O)CSc1nc(C)cc(C)n1,n,x,n,n,n,n
N#CC1=C(S)N(c2ccccc2)C(c2ccc(-c3cccc(Cl)c3)o2)NC1=O (stereo not drawn),n,u,22µM,n,n,u
CC(=O)Nc1ncc2c(n1)CC(c1ccco1)CC2=O (stereo not drawn),n,n,n,n,n,n
CCOC(=O)CSc1nnc(CNc2ccc(Cl)cc2)n1Cc1ccccc1,n,n,n,n,n,n
N#Cc1cc(Sc2ccccn2)c(Sc2ccccn2)cc1C#N,n,n,u,n,n,n
O=C(O)c1ccccc1Nc1ccnc(Cl)n1,n,x,x,n,n,n
Cn1cc(C(=O)N/N=C/c2ccc3c(c2)OCO3)c2ccccc21,n,x,u,u,n,n
Nc1nc(-c2ccccc2)cc(N2CCCCC2)n1,n,-106,n,n,n,n
CCOc1ccc(-c2nc(SCC(=O)c3ccccc3)n[nH]2)cc1,n,x,n,n,n,n
O=C(Nc1ncc(Cc2cccc(Cl)c2)s1)C1=NCCN1,n,n,n,n,n,n
O=C(Nc1nnc(CCS(=O)(=O)c2ccc3ccccc3c2)s1)c1cccs1,n,n,n,n,n,n
COc1ccccc1NC(=O)c1cnc(Nc2ccccc2OC)c2ccccc12,n,-86,n,u,n,n
COc1ccc(NC(=O)C(c2ccc(C)cc2)N(C)C(=O)CC2NC(=O)NC2=O)cc1 (stereo not drawn),n,n,n,n,n,n
COc1cc(OC)c(N(C)S(=O)(=O)c2cccc(C(=O)OCC(=O)c3c[nH]c4ccccc34)c2)cc1Cl,n,n,n,u,n,13µM
